Screening results from PubChem.
This excerpt belongs to a sample that is enriched for hits.
Dicer inh – human Dicer pre-microRNA cleavage inhibition; Q9UPY3; cat-ELCCA pre-miR-21 Dicer processing, chemiluminescence; stronger effect = higher value; z-score at 25 µM; 6% of 47,000 active; in the data active means z-score above about 3, passing the limit was not always enough;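 further: plate controls were vehicle for no effect and no enzyme for full effect; higher signal means more uncleaved substrate so more Dicer inhibition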
Active calls of the source: *.

SMILES	Dicer inh
CO[C@@]1(NC(=O)[C@H](C(=O)O)c2ccc(O)cc2)C(=O)N2C(C(=O)O)=C(CSc3nnnn3C)CO[C@@H]21	0.28
Cc1ccnc(N(C(=O)Nc2ccc(Cl)cc2)C2=NCC(C)S2)c1 (centres undefined)	0.68
Cc1ccc(S(=O)(=O)N2CCCC3(CCCCC3)C2)cc1	0.92
CSC(=NC12CC3CC(CC(C3)C1)C2)NN	0.47
COc1ccc(C(=O)N=S2CCN(S(=O)(=O)c3ccc(Cl)cc3)CC2)cc1	-0.15
COC(=O)c1cc(NS(=O)(=O)c2ccc(Br)cc2)cc(C(=O)OC)c1	3.9*
Cc1ccc(S(=O)(=O)NNC(=O)c2[nH]c3ccc([N+](=O)[O-])cc3c2-c2ccccc2)cc1	6.7*
CCOC(=S)SCc1c(F)cccc1Cl	4.3*
O=C1CCC(=O)N1c1nc2n(n1)C(c1ccccc1)C=C(c1ccccc1)N2 (centres undefined)	2.5
C=CCNc1nc2c(c(=O)[nH]c(=O)n2C)n1Cc1ccc(F)cc1	1.7
Cc1cc(C)c(C#N)c(OC(=O)c2c(F)cccc2F)n1	71*
CC1(C)CC(=O)c2c(S(C)(=O)=O)sc(Br)c2C1	-1.3
O=S(=O)(CS(=O)(=O)Nc1nc2ccc(Cl)cc2s1)Nc1nc2ccc(Cl)cc2s1	0.06
N#C/C(=C\Nc1cc(C(F)(F)F)cc(C(F)(F)F)c1)C(=O)c1ccc(Cl)cc1	-0.13
Cc1cc(C)nc(N2N=C(C(C)C)CC2=O)n1	-5.9
CN(C)Cc1c(O)ccc2c(=O)c(Oc3ccc4ccccc4c3)c(C(F)(F)F)oc12	-0.51
COc1ccc(C2CC(=O)C3=C(C2)Nc2ccccc2NC3c2cccc(O)c2)cc1OC (centres undefined)	3.5*
CC1(C)CC(NCC(=O)N2c3ccccc3Sc3ccc(Cl)cc32)CC(C)(C)N1	3.3*
Cc1c(C)c(C)c(C(=O)c2ccc(Cl)cc2)c(C)c1C	0.14
Cn1c(=O)c2c(nc(Cl)n2Cc2cccc(Cl)c2)n(C)c1=O	0
CC(C)(C)OC(=O)N[C@@H](CCC(=O)OCc1ccccc1)C(N)=O	0.06
CCc1cccc(C)c1NC1=NCCC(=O)S1	0.51
c1ccc2c(c1)nc1n2CN(CCCN2CCOCC2)CN1CC1CCCO1 (centres undefined)	0.49
C(=C\c1nc2ccccc2o1)/c1ccccc1	-0.71
O=C(O)CC1=C(c2ccccc2)CCC1=O	-2.1
SMILES	Dicer inh
Cc1ccc2nc(Cc3ccc(N)cc3)[nH]c2c1	2.7
Cc1ccc2ncc(NC(=O)c3ccc(C(C)(C)C)cc3)c(=O)n2c1	0.34
COc1ccc(-c2cc(OC(=O)c3cccc(Br)c3)c3c(C)oc(C)c3c(=O)c2)cc1	2.7
FC(F)(F)Oc1ccccc1NC(=S)N1CCc2c([nH]c3ccccc23)C1C(F)(F)F (centres undefined)	-7
CCCCNS(=O)(=O)c1cc(-c2nnc3c4ccccc4c(C)nn23)ccc1C	-0.21
Cc1cc(Cl)ccc1NC(=S)NN	3.4*
CC(C)(C)OC(=O)/C(C#N)=C/c1ccc([N+](=O)[O-])cc1	8.3
CCOc1cc(C2Nc3ccccc3-c3nnc(SC)nc3O2)ccc1O (centres undefined)	5*
Cc1ccc(C2CC(C(F)(F)F)n3nc(C(=O)N4CCN5CCCC5C4)c(Cl)c3N2)cc1 (centres undefined)	-1.7
Cc1ccc(S(=O)(=O)NNc2ncnc3c2cnn3C)cc1	0.55
COC(=O)Oc1ccc2c(=O)c(-c3ccccc3)coc2c1	0.85
Cc1ccc(C(=O)COC(=O)c2cc(Cl)ccc2O)cc1C	4*
Cc1cc(C)n(-c2ccc(N3CCSCC3)nn2)n1	-0.47
O=C1CC(c2cccs2)CC2=C1C(c1ccc(Cl)c(F)c1)Nc1ccccc1N2 (centres undefined)	4.2*
Cc1ccc(Sc2ccc(/C=C3/SC(=S)NC3=O)cc2[N+](=O)[O-])cc1	4.6*
Cc1ccccc1-n1c(=S)[nH]c2sc(-c3ccccc3)cc2c1=O	2.5
Cc1nc(N2C(=O)c3oc4ccccc4c(=O)c3C2c2ccc(Cl)cc2)sc1C (centres undefined)	-0.33
Cc1cc(C(=O)ONC(=O)c2ccco2)nn1-c1cc(Cl)ccc1Cl	-0.66
Nc1c(C(=O)Nc2cc(F)ccc2F)sc2nc(-c3cccs3)ccc12	-0.03
Cc1ccc(-c2csc3ncn4nnnc4c23)cc1	-1.6
CN1C(=O)C(O)(CC(=O)c2ccc(C3CCCCC3)cc2)c2ccccc21 (centres undefined)	0.77
Cc1ccc(S(=O)(=O)Nc2nc3ccc(N)cc3s2)cc1	8*
O=C(Nc1ccc(OC(F)(F)F)cc1)Nc1cc2ccccc2s1	2.1
O=C(OCc1ccccc1)c1cnc(Nc2ccc(F)cc2)nc1C(F)(F)F	-0.68
Cc1c(C)c(C)c(CSC2=NCCN2Cc2ccccc2)c(C)c1C	1.8
SMILES	Dicer inh
CCCCCC(=O)Nc1nc2c(s1)CCc1cc(OC)ccc1-2	-4.1
COc1ccccc1Nc1nc(N)nc(CN2CCCCC2)n1	5.3*
COc1ccc(NC(=O)c2cnn3c2NC(c2ccco2)CC3C(F)(F)F)cc1OC (centres undefined)	4.6*
COCCCNC(=S)Nc1ccc(F)cc1	-0.92
Cc1cc(-c2noc(COc3ccc(F)cc3F)n2)c2ccccc2n1	0.06
CC(C)N1CCN(c2ncnc3scc(-c4ccccc4)c23)CC1	-1.6
O=c1oc(-c2ccc(Cl)cc2)nc2ccccc12	0.2
O=C(O)c1cc(-c2cccnc2)nc2ccccc12	-1.5
CCCCNC(=O)n1nccc1-c1sc(-c2cccs2)nc1C	0.78
C=CCNC(=S)NNC(=O)c1cnn(-c2ccccc2)c1N	1.6
CN(C)c1ccc(N2C(=O)CC(Sc3ncccc3C(=O)O)C2=O)cc1 (centres undefined)	-0.2
CC1(C)Cc2ccccc2C2=C(C(=O)N3CCCC3)C(=O)C(=O)N21	-1.3
CCOC(=O)C1C2C=CC3(CN(C(c4ccccc4)c4ccccc4)C(=O)C13)O2 (centres undefined)	-0.14
CCOC(=O)C1=C(C)NC(C(=O)OCC)CS1 (centres undefined)	-0.98
CC(C)(C)c1cc2nc(C(F)(F)F)cc(NNC(=O)c3ccccc3)n2n1	6.7*
CC(C)CC(=O)N1CCN(CC2CC=CCC2)CC1 (centres undefined)	1.6
CCOC(=O)Cn1c(=O)c2c(nc3n2CCN3c2ccc(OC)cc2)n(C)c1=O	-1.5
Cn1c(NCCCO)nc2c1c(=O)n(Cc1ccc(Cl)cc1)c(=O)n2C	2.4
Cc1cc(C)n(-c2nc(-c3ccccc3)nc3c2COC(C)(C)C3)n1	-0.2
O=C(CSc1nc2ccccc2s1)N1CCc2ccccc21	1.4
CCN1C(=O)C2(/C(=C(/O)c3ccccc3)C(=O)C(=O)N2CCN2CCOCC2)c2ccccc21 (centres undefined)	1
CCCCOC(=O)C1=C(C)NC2=C(C(=O)CC(C)(C)C2)C1c1cc2c(cc1Cl)OCO2 (centres undefined)	0.07
CN1C(=O)C(O)(CC(=O)c2cc(O)ccc2O)c2ccccc21 (centres undefined)	0.54
O=C(O)C1C2C=CC(O2)C1C(=O)NCc1cccc(Cl)c1 (centres undefined)	4.4*
O=C(c1ccc(Cl)cc1)n1c(=O)oc2ccccc21	1.3
SMILES	Dicer inh
Cc1nc2c(-c3ccccc3)c(C(F)(F)F)nn2c(C)c1-c1ccccc1	-0.38
COc1ccc(-c2c(N)n[nH]c2C)cc1OC	4.9*
CCOC(=O)/C(C#N)=C/C=C(/c1ccc(Cl)cc1)N1CCSCC1	1.5
CCN1C(=O)C(O)(CC(=O)c2cccs2)c2ccccc21 (centres undefined)	0.2
CN(C)c1nc(Oc2ccc(OCc3ccccc3)nn2)nc(N(C)C)n1	0.62
CCCOc1nc2c(c(=O)n(C)c(=O)n2C)n1C(C)c1ccccc1 (centres undefined)	3.5*
COc1ccc(C(C)C)cc1S(=O)(=O)Nc1ccc(Cl)cn1	0.52
Cn1c(=O)n(Cc2ccccc2)c(=O)c2c1[nH]c(=O)n2C	-0.13
CC(=O)Nc1nc2ccc(Br)cc2s1	-3
Oc1ccc(NCc2cccs2)cc1	1
CCCCCOc1ccc(C2c3c(oc4ccccc4c3=O)C(=O)N2c2nnc(C)s2)cc1OC (centres undefined)	-0.24
